Compounds without any hit were thinned out: in the full panel of roughly 83,000, 20% have a hit.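 Results are percent growth after 48 hours of single-concentration exposure. 100 means growth as in untreated cells, lower positive values show inhibition; negative values down to -100 show cell death.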 Calls of active or inactive are those of the source. How the source made its calls: active means growth percent below 10; inactive means the rest.

For the assay, the system named is DU-145 prostate. Put plainly: NCI-60 one-dose screen, 48 h (100 = growth as untreated, 0 = no growth, -100 = all killed). Conditions: 10 µM unless noted.
Regarding `CCOc1cc2ncc(C#N)c(Nc3ccc(F)c(Cl)c3)c2cc1NC(=O)/C=C/CN(C)C`, the growth was -56.6% (active).
In the case of `CCN(CC)CCNC(=O)c1c(C)[nH]c(/C=C2\C(=O)Nc3ccc(F)cc32)c1C` it was 33.2% (inactive); in that of `COc1ccc2c(CCC(c3ccccc3)c3ccccc3)c3[n+](cc2c1OC)CCc1cc2c(cc1-3)OCO2`, 18.5% (inactive).
In the case of `C[C@@H](Oc1cc(-n2cnc3ccc(CN4CCN(C)CC4)cc32)sc1C(N)=O)c1ccccc1C(F)(F)F` it was 2.67% (active); in that of `CC(C)=CCc1cc2c(cc1O)C1=C(C(=O)C3=C(NCCS3(=O)=O)C1=O)C(C=C(C)C)O2` (centres undefined), 41.2% (inactive).
Take `CC(N)C(Cc1ccc(Cl)cc1)c1ccc(Cl)cc1` (centres undefined): the growth was 61% (inactive).
The value for `Clc1nc(Cl)c2ncn(CC#CCn3cnc4c(Cl)nc(Cl)nc43)c2n1` was -87.2% (active); that for `O=C(Cc1ccc(-c2ccc(OCCN3CCOCC3)cc2)cn1)NCc1ccccc1` was 8.3% (active).
For the compound `Cc1nc(NC(=O)N2CCC[C@H]2C(N)=O)sc1-c1ccnc(C(C)(C)C(F)(F)F)c1`, the growth is 34.1% (inactive).
In the case of `COc1ccc2c(CCCc3ccc(Cl)cc3Cl)c3[n+](cc2c1OC)CCc1cc2c(cc1-3)OCO2` it was 17.9% (inactive); in that of `Cc1c(Cn2c(C)nc3c(C(=O)O)cc(N4CCOCC4)cc32)cccc1C(F)(F)F`, 108% (inactive); in that of `COc1cc2nccc(Oc3ccc(NC(=O)C4(C(=O)Nc5ccc(F)cc5)CC4)cc3)c2cc1OC`, 27.3% (inactive).
In the case of `C=CCCCC(=O)CCC(=O)OCC1O[C@@H](O[C@@H]2C(O)[C@@H](OC(C)=O)C(C)O[C@H]2O[C@H](CC=C)CCCCC)C(O)[C@@H](OC(=O)/C(C)=C/C)[C@@H]1OC(=O)/C=C/c1ccccc1` (some centres undefined) it was 33.3% (inactive); in that of `O=c1[nH]ccc2c(S(=O)(=O)N3CCCNCC3)cccc12`, 62.2% (inactive).
Turning to `CC1(C=O)NC(=O)NC1=O` (centres undefined), the growth is 111% (inactive).
With `Cc1ccc(NC(=O)c2ccc(CN3CC[C@H](N(C)C)C3)c(C(F)(F)F)c2)cc1Nc1nccc(-c2cncnc2)n1`, the growth is 30.6% (inactive).
As to `O=C(Nc1cccc(Cl)c1)Nc1ncc(CCNc2ncnc3ccsc23)s1`, the growth was 50.6% (inactive).
The value for `Cn1ccnc1C(=O)/C=C/c1ccc(CC(=O)Nc2ccc(Br)cc2)cc1` was 3.61% (active); that for `CNC(=O)c1nn(C)c2c1C(C)(C)Cc1cnc(Nc3ccc(N4CCN(C)CC4)cc3)nc1-2` was 15.5% (inactive); that for `COc1cccc2cc(-c3nc(C4CCC(C(=O)O)CC4)n4ncnc(N)c34)[nH]c12` (centres undefined) was 19.2% (inactive).
The value for `CNc1ncc2cc(-c3cc(NC(=O)NCCC(C)(C)C)c(F)cc3C)c(C)nc2n1` was 32.6% (inactive); that for `Cc1cc(C(=O)Nc2cc(Oc3ccc4nc(NC(=O)C5CC5)cn4n3)ccc2C)n(C)n1` was 54.3% (inactive).
In the case of `O=C(Cc1ccc(/C=C/C(=O)c2ncc[nH]2)cc1)Nc1ccc(Br)cc1` it was 19.9% (inactive).
Regarding `CCc1ccc(C2=C(O)C(=O)C(c3ccc(CC)cc3)=C(O)C2=O)cc1`, the growth was 13.8% (inactive).
As to `CNC(=O)c1cccc2cc(Oc3ccnc4cc(OCC5(N)CC5)c(OC)cc34)ccc12`, the growth is 77.7% (inactive).
The value for `CCCCN1CCCC[C@@H]1C(=O)N[C@H](C(=O)N(C)[C@H](CCc1nc(C(=O)N[C@@H](Cc2ccccc2)C[C@H](C)C(=O)OC)cs1)C(C)C)C(C)C` was 92.9% (inactive); that for `COc1cnc2c(c1)C(=O)c1c-2n(CCCN2CCC(N)CC2)c(=O)c2cc([N+](=O)[O-])ccc12` was 13.2% (inactive); that for `C=CC(=O)Nc1cc2c(Nc3ccc(F)c(Cl)c3)ncnc2cc1OCCCN1CCOCC1` was 14.9% (inactive).
The value for `NC(=O)c1c(OCc2c(F)cc(Br)cc2F)nsc1NC(=O)NCCCCN1CCCC1` was 22.6% (inactive); that for `CCc1nc2ccc(Cc3ccc(C(=O)NO)cc3)cc2c(=O)n1CCc1ccccc1` was 2.78% (active); that for `Cc1cc(N(CCNc2ccnc3cc(Cl)ccc23)Cc2ccc3c(c2)OCO3)nc(N2CCN(C)CC2)n1` was 38.2% (inactive).
In the case of `Cc1ccc2oc(=O)cc(-c3cc(-c4cc5ccccc5oc4=O)nc(N)c3C#N)c2c1` it was 61.6% (inactive); in that of `Cc1[nH]c(/C=C2\C(=O)Nc3ccc(F)cc32)c(C)c1C(=O)NC[C@H](O)CN1CCOCC1`, 31.3% (inactive).
Consider `O=C(Nc1cn[nH]c1-c1nc2ccc(CN3CCOCC3)cc2[nH]1)NC1CC1`, for which the growth was 41% (inactive).

The values above are taken from PubChem BioAssay (NCI).
